# Laboratory results from PubChem BioAssay (NCATS).
# Values without a mark were called inactive. Results filed as inconclusive are left out. Entries that show only a call come without a potency. The source made the active and inactive calls. Calls come from the whole dose curve; as a rule, active = well fitted curve in the direction sought with a large enough effect; inconclusive = small, poorly fitted or top-dose-only effect, or another doubt; inactive = no such curve, though single readings can be large; an effect the other way counts as inactive or inconclusive.
# What was measured:
# [1] = test system: Zika virus NS2B-NS3 protease (linked construct); test: Primary screen NINDS Rhodamine qHTS for Zika virus inhibitors (AID 1347160); note: nearly all actives have a fitted effect of over 55% in size
# In short: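 Enzyme (25 nM, linked NS2B-NS3) was preincubated 15 min with compound in 10 mM Tris-HCl pH 8.0, 0.01% Tween 20. Rhodamine110 substrate (1.5 microM) was then added and fluorescence read at start and after 15 min.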
# [2] = target: Calcium and integrin-binding protein 1 (Homo sapiens) (UniProt Q99828); test: Primary qHTS for Identification of Calcium Integrin Binding Protein 1 (CIB1) Competitor (AID 1508620);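 note: GST tagged CIB1 binding a fluorescein labelled alphaIIb integrin peptide tracer; top concentration of the series differs between compounds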
# In short: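 CIB1-GST (1 uM final) and compound incubated 15 min at room temperature before adding FITC-alphaIIb peptide tracer (100 nM final). Competition for binding read by fluorescence polarization (ex 480, em 540) after another 15 min at room temperature.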
# [3] = target: Glutathione peroxidase 1 (Homo sapiens) (UniProt P07203); test: Primary qHTS Assay for Inhibitors of Recombinant Selenoprotein Glutathione Peroxidase 1 (GPX1) (AID 1845191); note: nearly all actives have a fitted effect of over 65% in size
# In short: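 NADPH consumption tracked by fluorescence at 340/450 nm between t=0 and t=15 min, room temperature. Final mix: 10 nM GPX1, 100 nM glutathione reductase, 1 mM GSH, 0.5 mM NADPH, 0.5 mM cumene hydroperoxide, 0.01% BSA; 30 min compound–enzyme preincubation.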
# [4] = target: Phospholipid hydroperoxide glutathione peroxidase GPX4 (Homo sapiens) (UniProt P36969); test: Primary qHTS Assay for Inhibitors of Recombinant Selenoprotein Glutathione Peroxidase 4 (GPX4) (AID 1845192); note: nearly all actives have a fitted effect of over 65% in size
# In short: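 NADPH consumption followed by fluorescence at 340/450 nm, t=0 and after 15 min at room temperature. Reaction started with cumene hydroperoxide (0.5 mM final) after 30 min compound–GPX4 preincubation; final 200 nM GPX4, 100 nM GR, 1 mM GSH, 0.5 mM NADPH.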
# [5] = target: Luciferin 4-monooxygenase (Photinus pyralis) (UniProt P08659); test: Primary firefly luciferase (FLuc) qHTS assay for identification of artifact compounds. (AID 1845220); settings: outcome: dose series up to 54.1 µM unless noted; note: nearly all actives have a fitted effect of over 60% in size
# In short: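 Compounds sat 15 min at room temperature with 10 uM luciferin and 10 uM ATP (pH 7.6 Tris acetate). Firefly luciferase (10 nM final) was then added, and luminescence was read 5 min later. Data normalized to no-enzyme and DMSO controls were Hill-fitted.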
# [6] = Primary fluorescence-based thiol-reactive (MSTI) qHTS assay for identification of artifact compounds. (AID 1845221);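 note: thiol-reactive compounds lower the probe fluorescence signal; nearly all actives have a fitted effect of over 65% in size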
# In short: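 MSTI probe at 4 uM final in 2% DMSO/PBS pH 7.4; compounds, 1 h at room temperature in dark. Fluorescence Ex/Em 525/598 nm, normalised to Acetyl-MSTI and MSTI, fitted to 4-parameter Hill.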
# [7] = test system: Nanoluciferase (engineered Oplophorus gracilirostris luciferase); test: Primary Nanoluciferase (NLuc) qHTS assay for identification of artifact compounds. (AID 1845222)
# In short: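 Luminescence from secreted NLuc (filtered, 1:55-diluted S16 cell medium) read 5 min after Nano-Glo substrate; compounds preincubated 15 min, RT. Hill fits of inhibition normalized to DMSO and no-enzyme.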
# [8] = test system: CAOV3; test: Primary qHTS to identify gynecologic anti-cancer compounds using libraries of approved drugs and bioactive compounds (AID 1345084); settings: Gynecologic cancer cell panel viability, ATPlite luminescence, 48 h; series mostly up to 57.5 µM; note: nearly all actives have a fitted effect of over 55% in size; note: potency is the fitted concentration of half-maximal effect
# In short: (§1)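 Cells, 1,000 per well, plated 16 h, then exposed 48 h at 37 C to compounds. Viability by ATPlite luminescence after 15 min at room temperature.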
# [9] = test system: CASKI; test: as above; settings: Gynecologic cancer cell panel viability, ATPlite luminescence, 48 h; series mostly up to 57.5 µM
# In short: as §1
# [10] = test system: Es-2; test: as above; settings: Gynecologic cancer cell panel viability, ATPlite luminescence, 48 h; series mostly up to 57.5 µM
# In short: as §1
# [11] = test system: Hek293T; test: as above; settings: Gynecologic cancer cell panel viability, ATPlite luminescence, 48 h, control line for the selectivity index; series mostly up to 57.5 µM
# In short: as §1
# [12] = test system: JEG-3; test: as above; settings: Gynecologic cancer cell panel viability, ATPlite luminescence, 48 h; series mostly up to 57.5 µM
# In short: as §1
# [13] = test system: OV90; test: as above; settings: Gynecologic cancer cell panel viability, ATPlite luminescence, 48 h; series mostly up to 57.5 µM
# In short: as §1
# [14] = test system: PA-1; test: as above; settings: Gynecologic cancer cell panel viability, ATPlite luminescence, 48 h; series mostly up to 57.5 µM
# In short: as §1
# [15] = test system: Tov-21-G; test: as above; settings: Gynecologic cancer cell panel viability, ATPlite luminescence, 48 h; series mostly up to 57.5 µM
# In short: as §1
# [16] = test system: Tov112D; test: as above; settings: Gynecologic cancer cell panel viability, ATPlite luminescence, 48 h; series mostly up to 57.5 µM
# In short: as §1
# [17] = Primary redox qHTS assay for identification of artifact compounds. (AID 1845223)
# In short: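 Redox-cycling detection via DTT (250 uM final) oxidation coupled to Amplex Red (25 uM)/HRP (250 mU/mL) in HBSS. 15 min preincubation plus 30 min after DTT, room temperature. Ex/Em 525/598 nm; 4-parameter Hill fit against DMSO and 10 uM DA3003.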
# [18] = test system: NIH3T3; test: Cytotoxic Profiling of Annotated Libraries Using Quantitative High-Throughput Screening (AID 1296008); settings: Five cell lines viability, CellTiter-Glo ATP luminescence, 48-72 h; max response: stronger effect = lower value; note: nearly all actives have a fitted effect of over 60% in size; note: potency is the fitted concentration of half-maximal effect
# In short: (§2)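 Cytotoxicity was measured as CellTiter-Glo ATP luminescence, read after 10 min at room temperature. Compound treatment of the cells lasted 48 or 72 hr at 37 degrees Celsius in a qHTS format.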
# [19] = test system: CRL-7250; test: as above; settings: Five cell lines viability, CellTiter-Glo ATP luminescence, 48-72 h; max response: stronger effect = lower value
# In short: as §2
# [20] = test system: C33A; test: Primary qHTS to identify gynecologic anti-cancer compounds using libraries of approved drugs and bioactive compounds (AID 1345084); settings: Gynecologic cancer cell panel viability, ATPlite luminescence, 48 h; series mostly up to 57.5 µM; note: nearly all actives have a fitted effect of over 55% in size; note: potency is the fitted concentration of half-maximal effect
# In short: as §1
# Chain of Glutathione peroxidase 1 (Homo sapiens) (P07203 whole entry, looked up): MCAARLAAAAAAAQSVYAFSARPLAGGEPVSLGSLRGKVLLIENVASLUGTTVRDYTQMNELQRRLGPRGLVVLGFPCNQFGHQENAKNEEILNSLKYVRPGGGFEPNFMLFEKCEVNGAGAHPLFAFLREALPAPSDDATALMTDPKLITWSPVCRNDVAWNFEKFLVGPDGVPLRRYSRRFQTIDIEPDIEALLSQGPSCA
# Chain of Phospholipid hydroperoxide glutathione peroxidase GPX4 (Homo sapiens) (P36969 whole entry, looked up): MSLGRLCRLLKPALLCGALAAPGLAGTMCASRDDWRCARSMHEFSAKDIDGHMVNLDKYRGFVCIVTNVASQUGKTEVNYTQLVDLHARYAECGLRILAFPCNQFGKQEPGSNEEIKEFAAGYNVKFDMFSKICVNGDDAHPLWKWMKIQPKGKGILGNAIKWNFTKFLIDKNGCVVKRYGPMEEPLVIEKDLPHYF
# Chain of Calcium and integrin-binding protein 1 (Homo sapiens) (Q99828 whole entry, looked up): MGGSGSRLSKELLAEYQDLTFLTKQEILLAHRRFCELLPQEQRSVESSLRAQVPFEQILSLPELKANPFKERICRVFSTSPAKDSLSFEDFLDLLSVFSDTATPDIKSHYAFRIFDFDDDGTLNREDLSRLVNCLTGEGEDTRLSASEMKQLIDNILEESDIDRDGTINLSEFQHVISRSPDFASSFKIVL
smiles,measurement,setting,value
Cc1ccccc1C1=CCN(C)CC1,Potency,[1],inactive
same,Potency,[2],inactive
same,Potency,[3],inactive
same,Potency,[4],inactive
same,outcome,[5],inactive
same,Potency,[6],inactive
same,Potency,[7],inactive
same,Potency,[8],inactive
same,Potency,[9],inactive
same,Potency,[10],inactive
same,Potency,[11],inactive
same,Potency,[12],inactive
same,Potency,[13],inactive
same,Potency,[14],inactive
same,Potency,[15],inactive
same,Potency,[16],inactive
CC[C@@H]1/C=C/C=C/C[C@H](C)C(O)[C@](C)(O)C(=O)[C@H](C)C(O)[C@H](C)C(=O)[C@H](C)[C@@H](O)[C@H](C)/C=C/C(=O)O[C@H]2[C@@H](C)[C@@H](CC1)O[C@]1(O[C@H](C[C@H](C)O)[C@H](C)CC1=O)[C@@H]2C (some centres undefined),Potency,[1],inactive
same,Potency,[2],inactive
same,Potency,[3],inactive
same,Potency,[4],inactive
same,outcome,[5],inactive [at 11.6 µM]
same,"activity change, negative = thiol reactive",[6],-8.56% [at 11.5 µM]
same,"activity, negative = inhibition",[7],-0.681% [at 11.6 µM]
same,redox activity (% of DA3003),[17],13.1% [at 11.5 µM]
same,max response,[18],-27%
same,"activity change, negative = cytotoxicity",[8],-25.5% [at 11.6 µM]
same,"activity change, negative = cytotoxicity",[9],-1.41% [at 11.6 µM]
same,"activity change, negative = cytotoxicity",[10],-1.68% [at 11.6 µM]
same,"activity change, negative = cytotoxicity",[12],22.8% [at 11.6 µM]
same,"activity change, negative = cytotoxicity",[15],25.5% [at 11.6 µM]
same,"activity change, negative = cytotoxicity",[16],-13.7% [at 11.6 µM]
O=C1Nc2ccc3ncsc3c2/C1=C/c1cnc[nH]1,Potency,[1],inactive
same,Potency,[3],inactive
same,Potency,[4],inactive
same,outcome,[5],inactive
same,Potency,[6],inactive
same,Potency,[7],inactive
same,Potency,[17],inactive
same,Potency,[13],inactive
same,Potency,[14],7940 nM (active)
C=C1C(=O)OC2/C=C(\COO)CC/C=C(\COC(C)=O)CC(OC(=O)C(C)CC)C12 (centres undefined),Potency,[1],inactive
same,Potency,[2],inactive
same,Potency,[3],inactive
same,Potency,[4],inactive
same,outcome,[5],inactive
same,Potency,[6],inactive
same,Potency,[7],inactive
same,Potency,[17],inactive
same,Potency,[19],7960 nM (active)
same,Potency,[20],inactive
same,Potency,[8],inactive
same,Potency,[9],inactive
same,Potency,[10],inactive
same,Potency,[12],inactive
same,Potency,[14],inactive
same,Potency,[15],inactive
same,Potency,[16],inactive
C[C@@H]1O[C@@H](O[C@H]2CC[C@@]3(C)C(CC[C@@H]4C3CC[C@]3(C)[C@@H](C5=CC(=O)OC5)CC[C@]43O)C2)[C@H](O)[C@H](O)[C@H]1O (some centres undefined),Potency,[1],inactive
same,Potency,[2],inactive
same,Potency,[3],inactive
same,Potency,[4],inactive
same,outcome,[5],inactive [at 25.7 µM]
same,Potency,[6],inactive
same,Potency,[7],inactive
same,Potency,[17],inactive
same,max response,[18],-2.8%
same,Potency,[20],1000 nM (active)
same,Potency,[8],3980 nM (active)
same,Potency,[9],4470 nM (active)
same,Potency,[10],1260 nM (active)
same,Potency,[11],1000 nM (active)
same,Potency,[13],5620 nM (active)
same,Potency,[14],1000 nM (active)
same,Potency,[15],1000 nM (active)
same,Potency,[16],355 nM (active)
C[C@H](Nc1ncnc2nc[nH]c12)c1nc2ccc(F)cc2c(=O)n1-c1ccccc1,Potency,[1],inactive
same,Potency,[2],inactive
same,Potency,[3],inactive
same,Potency,[4],inactive
same,outcome,[5],inactive
same,Potency,[6],inactive
same,Potency,[7],inactive
same,Potency,[17],inactive
same,max response,[19],-36.2%
same,Potency,[18],13000 nM (active)
same,Potency,[20],inactive
same,Potency,[8],inactive
same,Potency,[9],inactive
same,Potency,[10],inactive
same,Potency,[12],inactive
same,Potency,[13],inactive
same,Potency,[14],inactive
same,Potency,[15],inactive
same,Potency,[16],inactive
